As a reminder, the inhibition is the drop in the measured response relative to a control, in per cent.

This note sets out measurements from PubChem BioAssay.

Unmarked numbers belong to inactive results. Activity calls are given as the source filed them. Unless noted, how the calls were made is not given here.

Chain of L-lactate dehydrogenase (Plasmodium falciparum (isolate CDC / Honduras)) (Q27743 whole entry, looked up): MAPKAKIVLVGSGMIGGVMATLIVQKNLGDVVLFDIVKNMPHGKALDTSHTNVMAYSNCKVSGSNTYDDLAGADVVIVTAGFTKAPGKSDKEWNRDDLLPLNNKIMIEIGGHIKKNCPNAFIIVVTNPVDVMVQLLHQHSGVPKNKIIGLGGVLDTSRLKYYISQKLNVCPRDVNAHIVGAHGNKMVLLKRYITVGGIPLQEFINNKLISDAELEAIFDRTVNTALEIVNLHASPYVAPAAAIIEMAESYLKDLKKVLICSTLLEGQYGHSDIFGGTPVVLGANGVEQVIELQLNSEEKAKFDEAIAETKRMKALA

System in one assay: not listed separately
As to the kind of experiment: HepG2 cytotoxicity, primary screen, cytotoxicity control for P. falciparum antimalarial project, cell-based, ATP luminescence (AID 2303;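 active means inhibition above 50%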;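 further: 0% = DMSO wells and 100% = digitonin-killed cells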). The following applies: HepG2 viability, 24-48 h, at 10 µM, stronger effect = higher value.
With `CC1(C)N=C(N)N=C(N)N1OCCc1ccc(N)cc1`, the inhibition was 65% (active).
For `Cc1ccc(C(C(=O)Nc2ccc(N3CCNCC3)c(Cl)c2)c2ccccc2)cc1` (stereo not given), the inhibition was 23%.
Turning to `Cc1ccc2[nH]c3ccccc3c(=O)c2c1`, the inhibition is -4%.
Still for that read-out and setting: for `COc1ccc2nccc(N3CCCN(CCNCc4ccc5c(n4)NC(=O)CS5)CC3)c2n1` the value was 8%.
In the case of `O[C@@H](c1cccc2ccccc12)[C@@H]1CN(CCc2ccccc2)CC[C@@]1(O)c1ccccc1`, the inhibition is -2%.
For the molecule `CC(C)(C)c1cc(NC(=O)c2ccc(Cl)c([N+](=O)[O-])c2)cc(C(C)(C)C)c1`, the inhibition was -4%.
For `Cc1cc(N[C@@H](Cc2ccccc2)C(=O)NCCOc2ccccc2)nc(NCCc2ccccc2)n1`, the inhibition is 12%.
Still for that read-out and setting: for `N#Cc1ccc(N2CCN(Cc3ccc(-c4ccc(-c5nc6ccc(F)cc6[nH]5)s4)cc3)CC2)nc1` the value was 12%.
As to `COc1ccc2nccc(NC(=O)C3(O)CCC(NCc4ccc5c(c4)NCCS5)CC3)c2n1` (stereo not given), the inhibition was 1%.
On to `Cc1cccc(-n2nc(C)c3c2NC(=O)CC3C(=O)c2ccc(Cl)s2)c1` (stereo not given), for which the inhibition is 13%.
As for `COc1ccc(C=NNc2cc(C)nc3c(C)cccc23)c2ccccc12`, the inhibition is 3%.
Still for that read-out and setting: in the case of `NC(=NCCCCC1CCCCC1)c1cccc(C(N)=NCCCCC2CCCCC2)n1` it was 99% (active); in that of `CC(C)c1ccc(CN2CCC(CNC(=O)c3cc(-c4cccc(Cl)c4)cs3)C2)cc1` (stereo not given), 42%.
For `OC1CCN(c2cc(-c3ccccn3)nc(-c3ccccn3)n2)CC1`, the inhibition was 43%.
Consider `Cc1cc(N[C@@H](Cc2ccccc2)C(=O)Nc2ccccc2)nc(NCCc2ccccc2)n1`, for which the inhibition is 8%.
On the same count and under the same terms, in the case of `CN1CCCC1CCNCc1cccc(-c2cnc(N(C)C3CCCCC3)nc2)c1` (stereo not given) it was 98% (active); in that of `c1ccc(CN2CCCN(c3ccc4c(c3)CCN(Cc3ccc(-c5ncc[nH]5)cc3)CC4)CC2)cc1`, 6%.
With `N#Cc1ccc(-c2ccc(C(=O)NCCCCN3CCC(c4ccc5c(c4OCC(N)=O)CCCC5)CC3)cc2)cc1`, the inhibition is 21%.
Turning to `CC(C)CNCc1cccc(-c2cccc(CN(CCCN3CCN(C)CC3)C(=O)Nc3ccccc3)c2)c1`, the inhibition was 25%.
With `O=C(NCCCCN1CCC(c2ccc3c(c2OCc2ccncc2)CCCC3)CC1)c1ccc(-c2ccc(C(F)(F)F)cc2)cc1`, the inhibition is 96% (active).
On to `O=C(C=Cc1ccc(Br)cc1)N1CCC(CCN2CCC(c3c[nH]c4ccccc34)CC2)CC1`, for which the inhibition was 47%.
Turning to `CC(=O)c1c(Cc2ccccc2Cl)c[nH]c1C`, the inhibition was -2%.
Turning to `CN(C)CCOc1cc(NC(=O)Nc2ccc(-c3ccccc3)cc2Cl)ccc1I`, the inhibition was 25%.
Turning to `CCOc1ccccc1CCNCC1CCN(CC2CCCCC2)CC1`, the inhibition was 35%.
As for `c1ccc2c(c1)CN(CC1CC1)CC1(CCN(Cc3c[nH]c4cnccc34)CC1)O2`, the inhibition is 30%.
For the molecule `O=C(Nc1ccccc1C(F)(F)F)Nc1nn(Cc2c(F)cccc2Cl)cc1Br`, the inhibition is -15%.
For the molecule `CN1CCN(c2ccnc3ccc(NC(=O)Nc4cccc5c(-c6ccncc6)cccc45)cc23)CC1`, the inhibition is 7%.
The same measure, in the same setting: in the case of `O=C(COc1cccc([N+](=O)[O-])c1)Nc1ccc(-c2nc3ccccc3[nH]2)cc1` it was 12%; in that of `Cc1cccc2[nH]c(-c3ccc(-c4cccc(NC(=O)c5cnn6cccnc56)c4)cc3)nc12`, 100% (active); in that of `O=C(C=Cc1ccc(F)cc1)N1CCN(S(=O)(=O)c2ccc(Cl)cc2)CC1`, 10%.
For the molecule `CCN(CC)c1ccc(C(=O)Cn2ccc(=N)cc2)cc1`, the inhibition was 92% (active).
As for `COc1ccc2nc(C)cc(Nc3ccc(Oc4ccc5ccccc5c4Cl)c(Cl)c3)c2c1`, the inhibition is 32%.
On the same count and under the same terms, for `COc1cccc(NC(=O)Nc2ccc(Nc3nc(C)cc(N(C)C)n3)cc2)c1` the value was 14%; for `CC(C)Cc1nc(N2CCOCC2)c2nnn(Cc3ccccc3)c2n1`, 7%.
As for `O=C([C@@H]1CCCCN1c1ccc([N+](=O)[O-])c2ccccc12)N1CCN(c2ncccn2)CC1`, the inhibition was 50% (active).
Regarding `CN1CCC(N2CCN(c3ccc4c(=O)nc(CCc5cccc(F)c5F)n(CC(=O)N(C)Cc5ccc(-c6ccc(C(F)(F)F)cc6)cc5)c4n3)CC2)CC1`, the inhibition was 15%.
`O=C(/C=C/c1ccc(Cl)c(Cl)c1)NCCCCCN1CCCC(C(=O)Nc2ccc(Cl)cc2)C1` (stereo not given): the inhibition was 35%.
In the case of `COCCN1CCC(NCC(C)(C)c2nc(-c3ccc(Cl)c(O)c3)c(-c3ccncc3)[nH]2)CC1`, the inhibition was -8%.
Regarding `CC(Nc1ncc(-c2ccsc2)c(-c2nccs2)n1)c1ccc2c(c1)OCCO2` (stereo not given), the inhibition was 14%.
`CC1CC(NCCCNc2cc(=O)c3ccccc3[nH]2)c2c1cc(Cl)c(Cl)c2Cl` (stereo not given): the inhibition is 1%.

Another assay addresses L-lactate dehydrogenase (Plasmodium falciparum (isolate CDC / Honduras)) (UniProt Q27743). Nature of the assay: PfLDH activity inhibition – cell lysate, 3D7 strain, counter-screen for P. falciparum growth inhibition project (AID 2304).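 Further: 0% = vehicle and 100% = reference inhibitor.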 Conditions: P. falciparum 3D7 crude extract, LDH APAD/NBT absorbance; at 2 µM; stronger effect = higher value. (A counterscreen serves to expose hits that act by an unwanted route or on another target.)
With `CC1(C)N=C(N)N=C(N)N1OCCc1ccc(N)cc1`, the inhibition is -6%.
For the molecule `Cc1ccc(C(C(=O)Nc2ccc(N3CCNCC3)c(Cl)c2)c2ccccc2)cc1` (stereo not given), the inhibition is -2%.
Consider `Cc1ccc2[nH]c3ccccc3c(=O)c2c1`, for which the inhibition is -1%.
Regarding `COc1ccc2nccc(N3CCCN(CCNCc4ccc5c(n4)NC(=O)CS5)CC3)c2n1`, the inhibition was -2%.
On to `O[C@@H](c1cccc2ccccc12)[C@@H]1CN(CCc2ccccc2)CC[C@@]1(O)c1ccccc1`, for which the inhibition is -2%.
Same read-out and setting: for `CC(C)(C)c1cc(NC(=O)c2ccc(Cl)c([N+](=O)[O-])c2)cc(C(C)(C)C)c1` the value was 4%; for `Cc1cc(N[C@@H](Cc2ccccc2)C(=O)NCCOc2ccccc2)nc(NCCc2ccccc2)n1`, -1%.
For `N#Cc1ccc(N2CCN(Cc3ccc(-c4ccc(-c5nc6ccc(F)cc6[nH]5)s4)cc3)CC2)nc1`, the inhibition was 3%.
As to `COc1ccc2nccc(NC(=O)C3(O)CCC(NCc4ccc5c(c4)NCCS5)CC3)c2n1` (stereo not given), the inhibition was -1%.
As to `Cc1cccc(-n2nc(C)c3c2NC(=O)CC3C(=O)c2ccc(Cl)s2)c1` (stereo not given), the inhibition was -1%.
In the case of `COc1ccc(C=NNc2cc(C)nc3c(C)cccc23)c2ccccc12`, the inhibition is 0%.
Take `NC(=NCCCCC1CCCCC1)c1cccc(C(N)=NCCCCC2CCCCC2)n1`: the inhibition is 3%.
On to `CC(C)c1ccc(CN2CCC(CNC(=O)c3cc(-c4cccc(Cl)c4)cs3)C2)cc1` (stereo not given), for which the inhibition was 1%.
Turning to `OC1CCN(c2cc(-c3ccccn3)nc(-c3ccccn3)n2)CC1`, the inhibition is -2%.
As to `Cc1cc(N[C@@H](Cc2ccccc2)C(=O)Nc2ccccc2)nc(NCCc2ccccc2)n1`, the inhibition is 3%.
With `CN1CCCC1CCNCc1cccc(-c2cnc(N(C)C3CCCCC3)nc2)c1` (stereo not given), the inhibition was 2%.
Turning to `c1ccc(CN2CCCN(c3ccc4c(c3)CCN(Cc3ccc(-c5ncc[nH]5)cc3)CC4)CC2)cc1`, the inhibition was 2%.
As to `N#Cc1ccc(-c2ccc(C(=O)NCCCCN3CCC(c4ccc5c(c4OCC(N)=O)CCCC5)CC3)cc2)cc1`, the inhibition is -3%.
`CC(C)CNCc1cccc(-c2cccc(CN(CCCN3CCN(C)CC3)C(=O)Nc3ccccc3)c2)c1`: the inhibition is 1%.
Consider `O=C(NCCCCN1CCC(c2ccc3c(c2OCc2ccncc2)CCCC3)CC1)c1ccc(-c2ccc(C(F)(F)F)cc2)cc1`, for which the inhibition is 3%.
Same read-out and setting: for `O=C(C=Cc1ccc(Br)cc1)N1CCC(CCN2CCC(c3c[nH]c4ccccc34)CC2)CC1` the value was 2%.
For the molecule `CC(=O)c1c(Cc2ccccc2Cl)c[nH]c1C`, the inhibition is 0%.
`CN(C)CCOc1cc(NC(=O)Nc2ccc(-c3ccccc3)cc2Cl)ccc1I`: the inhibition was 3%.
As to `CCOc1ccccc1CCNCC1CCN(CC2CCCCC2)CC1`, the inhibition is -1%.
As to `c1ccc2c(c1)CN(CC1CC1)CC1(CCN(Cc3c[nH]c4cnccc34)CC1)O2`, the inhibition is -1%.
As for `O=C(Nc1ccccc1C(F)(F)F)Nc1nn(Cc2c(F)cccc2Cl)cc1Br`, the inhibition is -8%.
Same read-out and setting: for `CN1CCN(c2ccnc3ccc(NC(=O)Nc4cccc5c(-c6ccncc6)cccc45)cc23)CC1` the value was 1%; for `O=C(COc1cccc([N+](=O)[O-])c1)Nc1ccc(-c2nc3ccccc3[nH]2)cc1`, 7%.
On to `Cc1cccc2[nH]c(-c3ccc(-c4cccc(NC(=O)c5cnn6cccnc56)c4)cc3)nc12`, for which the inhibition is -4%.
For the molecule `O=C(C=Cc1ccc(F)cc1)N1CCN(S(=O)(=O)c2ccc(Cl)cc2)CC1`, the inhibition is -2%.
As to `CCN(CC)c1ccc(C(=O)Cn2ccc(=N)cc2)cc1`, the inhibition was 3%.
The same measure, in the same setting: in the case of `COc1ccc2nc(C)cc(Nc3ccc(Oc4ccc5ccccc5c4Cl)c(Cl)c3)c2c1` it was 7%; in that of `COc1cccc(NC(=O)Nc2ccc(Nc3nc(C)cc(N(C)C)n3)cc2)c1`, 5%; in that of `CC(C)Cc1nc(N2CCOCC2)c2nnn(Cc3ccccc3)c2n1`, -2%.
In the case of `O=C([C@@H]1CCCCN1c1ccc([N+](=O)[O-])c2ccccc12)N1CCN(c2ncccn2)CC1`, the inhibition is 5%.
`CN1CCC(N2CCN(c3ccc4c(=O)nc(CCc5cccc(F)c5F)n(CC(=O)N(C)Cc5ccc(-c6ccc(C(F)(F)F)cc6)cc5)c4n3)CC2)CC1`: the inhibition is 2%.
Still for that read-out and setting: for `O=C(/C=C/c1ccc(Cl)c(Cl)c1)NCCCCCN1CCCC(C(=O)Nc2ccc(Cl)cc2)C1` (stereo not given) the value was -3%; for `COCCN1CCC(NCC(C)(C)c2nc(-c3ccc(Cl)c(O)c3)c(-c3ccncc3)[nH]2)CC1`, -2%.
As for `CC(Nc1ncc(-c2ccsc2)c(-c2nccs2)n1)c1ccc2c(c1)OCCO2` (stereo not given), the inhibition was 2%.
As for `CC1CC(NCCCNc2cc(=O)c3ccccc3[nH]2)c2c1cc(Cl)c(Cl)c2Cl` (stereo not given), the inhibition is 3%.
